# Laboratory results from PubChem BioAssay AID1259415 (National Center for Advancing Translational Sciences (NCATS), 2018).
# Out of some 410,000 compounds screened, about 18,000 (4.4%) were called active. About 7% were inconclusive and are not listed. Rule as the data show it: active = activity change below about -60%; inconclusive = no clear call, values can overlap the other calls; inactive = above about -39%. The list comes from a sample in which actives are over-represented; it also holds similar structures and randomly drawn compounds.
# Experiment: qHTS Assay for inhibitors of the human cytomegalovirus (HCMV)
# Details: HFF cells, HCMV-luciferase reporter, 72 h; at 57.5 µM; stronger effect = lower value
# In short: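 Two compound doses tested in HFFs infected with HCMV-luciferase, MOI 1 PFU/cell, 72 h at 37C. Lysate luminescence read with OneGlo; data normalized against buffer-only and 10uM Salinomycin inhibitor controls.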
# % is scaled to controls: 0 for no effect and ±100 for the full control effect.
row,Compound,"activity change, negative = inhibition"
1,O=C(OCCN1CCOCC1)C1(c2ccccc2)CCCCC1,-71.6% (active)
2,CN1CCN(C(CNC(=O)c2ccccc2F)c2ccc3c(c2)OCO3)CC1 (stereo not given),12.6% (inactive)
3,O=C1[C@@H]2C(Cc3ccc(O)cc3)NC3(C(=O)Nc4ccc(F)cc43)[C@@H]2C(=O)N1c1ccc(F)cc1 (stereo not given in full),5.54% (inactive)
4,O=C(CSc1nccn1C1CCCC1)Nc1cc(C(F)(F)F)ccc1Cl,-87.5% (active)
5,COc1ccccc1-c1ccc([C@@H]2C[C@H]3[C@H](CON3C)CN2S(=O)(=O)c2cc(Cl)cc(Cl)c2)cc1,8.41% (inactive)
6,CC1CCC(C(C)C)C(=O)/C1=C\c1ccc(NC(=O)CCC(=O)O)cc1 (stereo not given),-26.4% (inactive)
7,Cc1cc(C)c(NC(=O)CCc2c(C)nc3c(c(C)nn3C(C)(C)C)c2C)c(C)c1,3.32% (inactive)
8,CS(=O)(=O)c1ccc(-c2nnc(NC(=O)c3ccc4c(c3)OCCO4)o2)cc1,-0.462% (inactive)
9,O=C(Nn1c(-c2ccc(Cl)cc2)nc2ccccc2c1=O)c1cccnc1Cl,-11.2% (inactive)
10,COC(=O)c1cc(NC(=O)c2cnc(SC)nc2-c2ccccc2)cc(C(=O)OC)c1,22.8% (inactive)
11,CC(=O)c1ccc(S(=O)(=O)N2CCN(c3nc4c(C)c(C)ccc4cc3C#N)CC2)cc1,-87.3% (active)
12,C[C@H]1CN([C@@H](C)CO)C(=O)CCCn2nncc2CO[C@@H]1CN(C)C(=O)Nc1ccc(N2CCN(C)CC2)cc1,-20.2% (inactive)
13,Cc1cccc(-c2nnc(SCC(=O)N3CCCc4ccccc43)o2)c1,-13.3% (inactive)
14,O=C(C1CCC(Cn2c(=O)c3sccc3n(Cc3ccccc3F)c2=O)CC1)N1CCCCC1 (stereo not given),3.01% (inactive)
15,COc1ccc(C(=O)N2CCCCC2C(=O)Nc2ccc(-n3nc(C)cc3C)cc2)o1 (stereo not given),7.64% (inactive)
16,O=C(C1CC(=O)N(c2ccc(Br)cc2)C1)N1CCCC1 (stereo not given),-23.4% (inactive)
17,COc1ccccc1Cc1c(-c2ccc(Cl)cc2)nc2c3ccccc3ccn12,22.4% (inactive)
18,Cc1ccc(S(=O)(=O)N2C[C@@H]3CCCC[C@@H]3[C@@H](C)[C@H]2c2cn(Cc3ccccc3)c3ccc(F)cc23)cc1,-65.2% (active)
19,Cc1ccc(OCCCCN2CCCCC2)c(Br)c1,-23.7% (inactive)
20,O=c1c2ccccc2[nH]c(=S)n1-c1cccc(Cl)c1,-21.9% (inactive)
21,CCOc1ccc(-c2cc(C)[n+](CCN(CC)CC)c(-c3ccc(OCC)cc3)c2)cc1,-97.6% (active)
22,C=CCn1c(O)c(/C=N/N2CCOCC2)c(=O)[nH]c1=S,-8.35% (inactive)

row,Compound,"activity change, negative = inhibition"
1,CCC(=O)Nc1nc2ccccc2n1Cc1ccccc1C,-81.6% (active)
2,CCOC(=O)c1c(NC(=O)CSc2cn(CCNC(=O)c3cccc(C(F)(F)F)c3)c3ccccc23)sc2c1CCC2,-7.22% (inactive)
3,CCOc1ccccc1NC(=O)Cn1c(=O)n(Cc2ccco2)c(=O)c2sc3ccccc3c21,30.3% (inactive)
4,CCOC(=O)c1cccc(NC(=O)c2cc(S(=O)(=O)N3CCCC(C)C3)cn2C)c1 (stereo not given),-10.5% (inactive)
5,O=c1[nH]c2ccccc2n1C1CCN(C(c2ccccc2)c2nnnn2Cc2ccccc2)CC1 (stereo not given),-93.7% (active)
6,CCOC(=O)c1[nH]cnc1C(=O)Nc1ccccc1C,-21.4% (inactive)
7,CCCOc1cccc(C(=O)NCCCNC(=O)c2cccnc2)c1,-8.85% (inactive)
8,COc1cc(NC(=O)c2cc3ccc4cccnc4c3[nH]2)cc(OC)c1OC,65% (inactive)
9,CCOC(=O)c1cc2c(=O)n3ccccc3nc2n(CC2CCCO2)c1=NC(=O)c1ccccc1Br (stereo not given),24.4% (inactive)
10,Cc1ccc(C(=O)Nc2ccc3[nH]c(=O)c(=O)[nH]c3c2)cc1,-0.693% (inactive)
11,Cc1cccc(NC(=O)Cn2c(=O)n(CCC(C)C)c(=O)c3cccnc32)c1,28.9% (inactive)
12,C=CCN1C(=O)C(Cc2ccc(OCC)cc2)SC1=Nc1ccc(C(=O)O)cc1 (stereo not given),10.9% (inactive)
13,Cc1ccc(S(=O)(=O)c2cn(Cc3ccccc3)c3cc(N4CCCC4)c(F)cc3c2=O)c(C)c1,10.5% (inactive)
14,CNS(=O)(=O)c1ccc(NC(=O)Nc2ccc3c(c2)OCO3)cc1,61.9% (inactive)
15,COc1ccc(OC)c(CNC(=O)c2c3c(nc4ccccc24)C(=O)N(C2CCCCC2)C3)c1,18.7% (inactive)
16,CCOc1ccc(-c2nnc3ccc(SC)nn23)cc1,-19.6% (inactive)
17,CC(=O)N1c2ccc(S(=O)(=O)N3CCCCCC3)cc2CC1C(=O)NCc1ccccc1C (stereo not given),8.34% (inactive)
18,Cc1ccc(C(C)C)cc1OCCN1CCCC1,2.84% (inactive)
19,Oc1c(C(c2ccccc2Cl)N2CCOCC2)sc2nc(-c3ccco3)nn12 (stereo not given),-16.1% (inactive)
20,C[C@@H]1CCCCO[C@H](CN(C)Cc2ccccc2)[C@@H](C)CN([C@H](C)CO)C(=O)c2cc(NS(=O)(=O)c3ccc(Cl)cc3)ccc2O1,-31.2% (inactive)
21,CCOC(=O)c1c(NC(=O)C2(C)Cc3ccccc3C(=O)O2)sc2c1CCCC2 (stereo not given),-77.4% (active)
22,Cc1nnc(SCc2cc(=O)c3cc(F)ccc3[nH]2)n1C,17.7% (inactive)

row,Compound,"activity change, negative = inhibition"
1,CN1OC[C@@H]2CN(S(=O)(=O)c3cccc(C(F)(F)F)c3)[C@H](c3ccc(-c4cc5ccccc5o4)cc3)C[C@@H]21,-67.9% (active)
2,Cc1ccc(Cl)cc1NC(=O)C1CCN(S(C)(=O)=O)CC1,22% (inactive)
3,O=C(COc1ccccc1)OCc1cc(=O)n2nc(-c3cccs3)sc2n1,24.1% (inactive)
4,CCN(CC)c1cc(NC2CCCCC2)c2c3c(onc13)-c1ccccc1C2=O,-25.5% (inactive)
5,C=CCSc1nc(N)cc(=O)[nH]1,-24.3% (inactive)
6,COCCNC(=O)c1ccc(-n2c(SCc3cccnc3)nc3ccccc3c2=O)cc1,-38.3% (inactive)
7,Cc1ccc2nc(-c3ccc(C)c(NC(=O)Cc4ccccc4)c3)oc2c1,38% (inactive)
8,Cc1cc(C)c(NC(=O)CN2CCCCCC2)c(C)c1,-39.4% (inactive)
9,Cc1ccc(O)c(NC(=O)c2cc(-c3ccco3)on2)c1,-60.7% (active)
10,CCOC(=O)c1c(C2CC2)csc1NC(=O)CSCc1c(C)noc1C,42.9% (inactive)
11,COc1c(Cl)cc(Cl)cc1C(=O)Nc1cccc2cccnc12,33.4% (inactive)
12,CCCCCCOc1ccc(OC(=O)c2cccnc2)cc1,-79.3% (active)
13,CC(C)C(=O)Nc1nc2c(s1)CC(C(C)(C)C)CC2 (stereo not given),36.6% (inactive)
14,CCOC(=O)c1c(-c2cccc(N)c2)cn2ccccc12,17.2% (inactive)
15,Cc1cccc(OCC(=O)N(Cc2ccc(C(C)C)cc2)Cc2ccco2)c1C,-2.95% (inactive)
16,Cc1cccc(-n2ncc(Cl)c(Cl)c2=O)c1,-104% (active)
17,O=C(NC(Cc1ccccc1)C(=O)O)/C(=C\c1ccccc1)NC(=O)c1ccco1 (stereo not given),54.3% (inactive)
18,CCN(CC)CCNc1ncnc2c1cnn2-c1cc(Cl)ccc1C,-19.7% (inactive)
19,O=C(CSc1nnc(-c2ccccc2F)o1)Nc1cccc(C(F)(F)F)c1,98.3% (inactive)
20,Cc1ccccc1N(C(=O)CNC(=O)c1cccs1)C(C(=O)NC1CCCC1)c1ccncc1 (stereo not given),62.4% (inactive)
21,COc1cc(OC)cc(-c2nc3nc(C)c(CCC(=O)Nc4ccc(C)cc4)c(C)n3n2)c1,22.9% (inactive)
22,CCN(CC)C(=O)CSc1nc2cc3c(cc2c(=O)n1CCCC(=O)NCc1ccc2c(c1)OCO2)OCO3,-89.8% (active)

row,Compound,"activity change, negative = inhibition"
1,COc1ccc(S(=O)(=O)N2CCN(C(=S)NCC3CCCO3)CC2)cc1OC (stereo not given),4.06% (inactive)
2,O=C(Cn1ncn2nc(-c3cccs3)cc2c1=O)NCc1cccc(Br)c1,12.3% (inactive)
3,COc1ccccc1CCNC(=O)c1cccn1-c1nnc(N2CCCCC2)s1,-14.3% (inactive)
4,COc1ccc(C(=O)c2c3ccc([N+](=O)[O-])cc3[n+]([O-])n2CCCN)cc1,-65.8% (active)
5,COc1ccc(N2C(=O)CCC(C(=O)N(C)C3CCCCC3)C2c2ccc(OC)c(OC)c2)cc1 (stereo not given),-12.4% (inactive)
6,CC(=O)c1cccc(NC(=O)C2CCCN(S(=O)(=O)c3cccc4nonc34)C2)c1 (stereo not given),8.09% (inactive)
7,CCC[C@H]1[C@@H](NS(=O)(=O)c2ccc(F)cc2)CC[C@@]23CCCN2C(=O)CCC[C@@H]13,-4.65% (inactive)
8,O=C(CSc1nc2c(c(=O)[nH]1)CN(Cc1ccc3c(c1)OCO3)CC2)Nc1cc(F)ccc1F,-1.41% (inactive)
9,COc1ccc(CNC(=O)Cn2nnc(-c3ccccc3F)n2)cc1,-0.694% (inactive)
10,CCOc1ccccc1NC(=O)Cn1c(=O)n(-c2cccc(C)c2)c(=O)c2c1c1cc(OC)ccc1n2C,19.1% (inactive)
11,O=C(CCN1CCc2ccccc2C(O)(c2ccccc2)C1)c1ccc2c(c1)OCCO2 (stereo not given),25.7% (inactive)
12,CCOc1ccc(CNCc2c(C(=O)O)c(C)n(Cc3cccc(OC)c3)c2C)cc1OC,-14.2% (inactive)
13,CC(C)(CNC(=O)Cc1ccc(Cl)cc1Cl)N1CCOCC1,-8.38% (inactive)
14,Cc1cc(NC(=O)CCC(=O)N(CC(=O)NCC2CCCO2)c2ccccc2)no1 (stereo not given),-24.8% (inactive)
15,O=C(Nc1cccc(Cl)c1)C1CCCN(c2cnccn2)C1 (stereo not given),-9.65% (inactive)
16,COc1ccc(C)cc1-n1c(-c2ccc(C)cc2)cc2c1CC(C)(C)CC2=O,5.24% (inactive)
17,N#Cc1ccc(CC(O)c2nc(C(=O)Nc3ccccc3)cs2)cc1 (stereo not given),-100% (active)
18,CCn1c(=O)c2cc(C(=O)Nc3cccc(C(C)=O)c3)sc2c2ccccc21,8.05% (inactive)
19,COc1cccc2c(C)c(C(=O)O)[nH]c12,-2.81% (inactive)
